Assay outcomes (PubChem BioAssay)
Shown is part of a subset that was picked to be rich in hits.
GIRK2 act: activators of NPY4-receptor-primed GIRK2 channels, summary, cell-based, HEK293, thallium flux; G protein-activated inward rectifier potassium channel 2 (Homo sapiens), P48051; HEK293 GIRK2/NPY4 cells, thallium flux fluorescence; activation (% efficacy), % for hits at 37.5 µM; 34,000 tested, under 10 active; AID 1259324, 2017;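 active means primary screen hit, no activity in plain HEK293 cells, and in GIRK2-only cells above 5% efficacy rising with concentration; inactive means the rest, including fluorescent compounds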;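 further: efficacy is normalized control-subtracted fluorescence 15 s after thallium addition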
Target sequence (P48051 whole entry, looked up): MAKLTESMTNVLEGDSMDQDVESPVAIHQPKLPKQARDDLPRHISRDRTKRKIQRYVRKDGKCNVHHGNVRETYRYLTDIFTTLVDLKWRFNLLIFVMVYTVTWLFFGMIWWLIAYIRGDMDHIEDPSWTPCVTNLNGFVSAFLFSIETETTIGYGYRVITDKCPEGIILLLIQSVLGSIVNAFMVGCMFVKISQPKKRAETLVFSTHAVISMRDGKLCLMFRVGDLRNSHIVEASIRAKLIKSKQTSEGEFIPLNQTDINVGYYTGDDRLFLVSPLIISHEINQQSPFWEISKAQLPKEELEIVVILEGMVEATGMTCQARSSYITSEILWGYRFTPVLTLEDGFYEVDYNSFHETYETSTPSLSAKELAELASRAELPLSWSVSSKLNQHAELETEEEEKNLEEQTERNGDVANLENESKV
GluA2 TARP mod: modulators of GluA2-stargazin AMPA receptor complexes, primary screen, cell-based, membrane potential dye | Voltage-dependent calcium channel gamma-2 subunit (Mus musculus) + Glutamate receptor 2 … | HEK293 GluA2+stargazin, membrane potential dye (FDSS), glutamate EC50; hits were called plate by plate, in both directions | calls only at 30 µM | 3.5% of 40,000 active | AID 1259245, 2017;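 active means any of four per-well response measures lying three or more SD from its plate-wide compound average, in either direction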
The depositor's hits bear a star; ! = not confirmed by another sample.

What do the screens show for `Cn1cnnc1SCCNC(=O)c1ccc(N2CCCC2)nn1`?
GIRK2 act: inactive; GluA2 TARP mod: inactive

What do the screens show for `C=CCNC(=O)CC1Nc2cc(C)c(C)cc2NC1=O` (stereo not given)?
GIRK2 act: inactive

How did O=C(Cn1cnc2c(-c3ccccc3)csc2c1=O)NCCc1ccccc1 do in these assays?
GIRK2 act: inactive; GluA2 TARP mod: inactive

How did Cc1cc(C(=O)N2CCN(Cc3nnnn3-c3ccc(F)c(F)c3)CC2)no1 do in these assays?
GIRK2 act: inactive; GluA2 TARP mod: inactive

How did COc1ccccc1N1CCN(C(=O)CSc2ncnc3c2[nH]c2ccccc23)CC1 do in these assays?
GIRK2 act: inactive; GluA2 TARP mod: inactive

Results for CC(=O)N1CCN(C(=O)CCc2c(C)nn(-c3nc(C)cc(=O)[nH]3)c2C)CC1 ?
GIRK2 act: inactive; GluA2 TARP mod: inactive

Results for CNC(=O)C1Cc2ccccc2N1C(=O)c1ccc(OC)cc1 (stereo not given) ?
GIRK2 act: inactive; GluA2 TARP mod: inactive

What do the screens show for `Cc1nn(-c2ccccc2)c2ncc(C(=O)Nc3ccccc3-c3ccccc3)c(Cl)c12`?
GIRK2 act: inactive; GluA2 TARP mod: inactive

What do the screens show for `O=c1[nH]nc(SCc2nc(-c3ccccc3)no2)n2nc(-c3ccco3)cc12`?
GIRK2 act: inactive

How did Cn1c(=O)[nH]c(=O)c2c1nc(N1CCN(CC(N)=O)CC1)n2CCCc1ccccc1 do in these assays?
GluA2 TARP mod: active

Results for COc1ccc(C(CNC(=O)c2ccc3ccccc3c2)N2CCOCC2)cc1 (stereo not given) ?
GluA2 TARP mod: active

How did Cc1ccccc1NC(=O)NCC1(c2cccs2)CCOCC1 do in these assays?
GIRK2 act: inactive; GluA2 TARP mod: inactive

How did Cc1cc(NC(=O)c2c(F)cccc2Cl)n(-c2nc3c(cnn3-c3cccc(Cl)c3)c(=O)[nH]2)n1 do in these assays?
GIRK2 act: inactive; GluA2 TARP mod: inactive

Results for CN1C=CC=C/C1=C(/C#N)c1nc(-c2ccccc2)cs1 ?
GIRK2 act: inactive; GluA2 TARP mod: active

What do the screens show for `COC(=O)c1ccc2c(=O)n(CCC(=O)N3CCOCC3)c(=S)[nH]c2c1`?
GIRK2 act: inactive; GluA2 TARP mod: active

What do the screens show for `Cc1c(C(=O)N2CCCC(c3nn(C)c(=O)n3-c3ccccc3)C2)cnn1-c1ccccc1` (stereo not given)?
GIRK2 act: inactive; GluA2 TARP mod: inactive

How did Cc1cc(N(C)C)nc(NCCNC(=O)Nc2cccc(C(F)(F)F)c2)n1 do in these assays?
GIRK2 act: inactive; GluA2 TARP mod: active

Results for Cc1cc(NC(=O)C(=O)NCC(c2cccs2)N2CCOCC2)c2ccccc2n1 (stereo not given) ?
GluA2 TARP mod: active

Results for CC1=NN(c2ccccc2)C(=O)C1C(=O)c1ccc(S(=O)(=O)N2CCCCC2)cc1 (stereo not given) ?
GIRK2 act: inactive; GluA2 TARP mod: inactive

How did C=CCN1CC(c2nc3ccccc3n2Cc2ccccc2C)CC1=O (stereo not given) do in these assays?
GluA2 TARP mod: inactive

What do the screens show for `CN1CCc2c(sc(NC(=O)CCSc3ccc(F)cc3)c2-c2nc3ccccc3s2)C1`?
GluA2 TARP mod: inactive

How did Cc1cc(C)n(-c2nc3c(c(=O)n2CC(=O)N(C)c2ccccc2)CCC3)n1 do in these assays?
GIRK2 act: inactive; GluA2 TARP mod: inactive

Results for CC1Cc2cc(-c3cc(CC(=O)NC4CCCC4)no3)ccc2O1 (stereo not given) ?
GIRK2 act: inactive; GluA2 TARP mod: active

Results for CCN(CC)CCn1c(C)cn2c3c(=O)n(CCc4ccccc4)c(=O)n(C)c3nc12 ?
GIRK2 act: inactive; GluA2 TARP mod: active

How did COc1ccc(C(CNC(=O)c2cc(OC)cc(OC)c2)N2CCOCC2)cc1 (stereo not given) do in these assays?
GluA2 TARP mod: inactive

How did COc1cccc(C(=O)Nc2ccc3c(c2)CCC(=O)N3CC(C)C)c1OC do in these assays?
GIRK2 act: inactive; GluA2 TARP mod: inactive

How did CN(C)S(=O)(=O)N1CCNCC1 do in these assays?
GIRK2 act: inactive; GluA2 TARP mod: inactive

How did CCOc1cc(C)c(S(=O)(=O)NC(C)CC)cc1C(C)C (stereo not given) do in these assays?
GluA2 TARP mod: inactive

Results for Cc1ccc(-c2nn(C)c(=O)c3ccccc23)cc1CNS(C)(=O)=O ?
GluA2 TARP mod: inactive

How did O=C(NCCc1ccsc1)C1(c2ccc(Cl)cc2)CCCC1 do in these assays?
GIRK2 act: inactive; GluA2 TARP mod: active

Results for CC(=O)c1ccc(NC(=O)CSc2ncc(S(=O)(=O)c3ccc(Cl)s3)c(N)n2)cc1 ?
GIRK2 act: inactive; GluA2 TARP mod: inactive

How did O=C(/C=C/c1cccs1)NCC1CCN(Cc2ccsc2)CC1 do in these assays?
GIRK2 act: inactive; GluA2 TARP mod: active

Results for O=C(Nc1ccc(F)c([N+](=O)[O-])c1)c1ccc(=O)n(Cc2cccc(F)c2)c1 ?
GIRK2 act: inactive; GluA2 TARP mod: inactive

How did O=C(CCSc1ccc(Cl)cc1)Nc1nnc(-c2ccccn2)o1 do in these assays?
GIRK2 act: inactive; GluA2 TARP mod: inactive

Results for CCc1nnc(NS(=O)(=O)c2ccc(NC(=O)c3ccc(OC)c(OC)c3)cc2)s1 ?
GluA2 TARP mod: inactive

How did CCOC(=O)Nc1ccc2c(c1)NC(=O)C(C)(C)CO2 do in these assays?
GIRK2 act: inactive; GluA2 TARP mod: inactive

How did COc1ccc(S(=O)(=O)NCC#CCN(C(C)C)C(C)C)cc1OC do in these assays?
GluA2 TARP mod: inactive

What do the screens show for `CCOc1ccc(-c2ccc(=O)n(CC(=O)NC3CCCCC3)n2)cc1`?
GluA2 TARP mod: inactive

Results for COc1cc(OC)cc(C(=O)Nc2nnc(-c3cc(C)n(C)n3)o2)c1 ?
GIRK2 act: inactive; GluA2 TARP mod: active

What do the screens show for `O=c1c2ccccc2[nH]c(=S)n1CCc1ccc(Cl)cc1`?
GIRK2 act: inactive; GluA2 TARP mod: inactive

What do the screens show for `COc1cc(NC(=O)NCc2ccc(F)cc2)c2ncccc2c1`?
GluA2 TARP mod: inactive

Results for Cc1cccc(C)c1OCC(O)Cn1c(C2CC2)nc2ccccc21 (stereo not given) ?
GIRK2 act: inactive; GluA2 TARP mod: inactive

Results for CC(=O)N1CCc2c(sc(NC(=O)c3ccccc3)c2-c2nc3ccccc3s2)C1 ?
GluA2 TARP mod: inactive

What do the screens show for `Nc1nc2ccc(S(=O)(=O)N3CCCCC3)cc2s1`?
GIRK2 act: inactive; GluA2 TARP mod: active

What do the screens show for `O=C(CCCn1nc(-c2ccccc2)ccc1=O)Nc1ccc(OC(F)(F)F)cc1`?
GIRK2 act: inactive; GluA2 TARP mod: inactive

What do the screens show for `Cn1c(=O)c2cc(C(=O)Nc3ccc(Oc4ccccc4)cc3)sc2n(C)c1=O`?
GIRK2 act: inactive; GluA2 TARP mod: inactive

What do the screens show for `COc1ccc2nc(N(CCN3CCOCC3)C(=O)c3ccc4c(c3)OCCO4)sc2c1`?
GluA2 TARP mod: active

How did O=C(NCC(O)c1ccc(C(F)(F)F)cc1)Nc1cccs1 (stereo not given) do in these assays?
GluA2 TARP mod: active

How did CC(=O)CC1(O)C(=O)N(CCOc2ccc(C(C)(C)C)cc2)c2ccccc21 (stereo not given) do in these assays?
GIRK2 act: inactive; GluA2 TARP mod: active!

How did O=C(c1cc(=O)c2ccccc2o1)N1CCN(C(=O)c2cnn3ccccc23)CC1 do in these assays?
GIRK2 act: inactive; GluA2 TARP mod: inactive
